Reference: PubChem BioAssay AID651947 (Broad Institute, 2012)
Results with a measured potency or affinity are listed apart. Results filed as inconclusive are left out. The source made the active and inactive calls.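 How the source made its calls: active means luminescence drop in HepG2 cells whose fitted half-effect dose is at most twice the top valid dose; inconclusive means flat curve with 30 to 70% signal loss, or unreliable fit; inactive means the rest.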

experiment: cytotoxicity in HepG2 cells, dose response, cytotoxicity control, cell-based, plate reader, dry powder (AID 651947); settings: HepG2 viability, ATP luminescence (CellTiter-Glo), 48 h, active compounds read low; at 26 µM unless noted

Row | SMILES | max activity
1 | FC(F)(F)c1ccccc1-c1nnc(SCc2ccccc2)o1 | 15.6% [at 1.6 µM] (inactive)
2 | c1ccc(-c2ccc(CSc3nnc(-c4ccccc4)o3)cc2)cc1 | -30.5% [at 0.38 µM] (inactive)
3 | Fc1ccc(-c2nnc(SCc3cn(Cc4ccccc4)nn3)o2)cc1 | 22.1% [at 3 µM] (inactive)
4 | c1ccc(CSc2nnc(-c3ccc(-c4ccccc4)cc3)o2)cc1 | 15.5% (inactive)
5 | COc1ccccc1-c1nnc(SCc2ccccn2)o1 | -21.6% (inactive)
6 | c1ccc(CSc2nnc(-c3cc4ccccc4o3)o2)cc1 | 34.2% [at 6 µM] (inactive)
7 | N#Cc1cccc(-c2nnc(SCc3ccccc3)o2)c1 | 15.2% (inactive)
8 | Fc1ccc(-c2nnc(SCc3ccccn3)o2)cc1 | -30.7% [at 1.6 µM] (inactive)
9 | c1ccc(CSc2nnc(C3CCCCC3)o2)cc1 | 16.5% [at 3 µM] (inactive)
10 | COc1cccc(-c2nnc(SCc3ccccc3)o2)c1 | 22.1% [at 12 µM] (inactive)
11 | Clc1cccc(CSc2nnc(-c3ccccc3)o2)c1 | -32.2% [at 0.195 µM] (inactive)
12 | Clc1ccc(CSc2nnc(-c3ccccc3)o2)cc1 | -22.7% [at 0.8 µM] (inactive)
13 | c1ccc(CSc2nnc(-c3cccnc3)o2)nc1 | -43.9% (inactive)
14 | c1ccc(CSc2nnc(-c3ccccn3)o2)cc1 | -20.9% [at 1.6 µM] (inactive)
15 | c1ccc(-c2nnc(SCc3ccncc3)o2)cc1 | -21.6% [at 0.38 µM] (inactive)
16 | c1ccc(CSc2ncc(-c3ccccc3)o2)cc1 | -32.2% [at 0.195 µM] (inactive)
